SW480 rereplic = A quantitative high throughput screen for small molecules that induce DNA re-replication in SW480 colon adenocarcinoma cells | AID 624297, 2012 | SW480 DNA re-replication, Hoechst DNA content imaging, 48 h | hit rate 1.8% among 340,000 | Potency, µM (top dose mostly 46.1 µM), usual class: activators; also: nearly all actives have a fitted effect of over 55% in size
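Readout is total intensity of Hoechst-stained nuclei, excited at 405 nm and collected at 500-530 nm. Compound treatment lasted 48 hr at 37 C in 5% CO2 before staining.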
MCF10A rerep = A quantitative high throughput screen for small molecules that induce DNA re-replication in MCF 10a normal breast cells; hit rate 2.9% among 350,000; Potency, µM (top dose mostly 46.1 µM), usual class: activators; MCF 10A DNA re-replication, Hoechst nuclear intensity, 48 h; also: nearly all actives have a fitted effect of over 50% in size
Gal4-VP16 FLuc = VP16 counterscreen qHTS for inhibitors of ROR gamma transcriptional activity | Drosophila S2 Gal4-VP16 UAS-luciferase, luminescence, 20 h | Potency, µM (highest dose often 53.6 µM), hits mostly inhibitors | hit rate 3.5% among 310,000 | AID 2546, 2010;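 also: Gal4-VP16 expression switched on by copper sulfate through the metallothionein promoter; nearly all actives have a fitted effect of over 50% in size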
IL1B secr inh = qHTS for Inhibitors of Inflammasome Signaling: IL-1-beta AlphaLISA Primary Screen; THP-1 LPS/ATP IL-1B secretion, AlphaLISA, 16 h; stronger effect = lower value; activity change, % at 57.5 µM; hit rate 4.7% among 360,000; in the data active = activity change below about -50%; inconclusive = mostly about -30% to -49%
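Secreted IL-1B measured by AlphaLISA bead assay after 16 h compound exposure of THP-1 cells; compounds (final up to 57.5 uM) added 1 h before LPS (250 ng/mL) and ATP (1.25 mM) stimulation; lower signal means less secretion.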
RORgamma inh = qHTS for inhibitors of ROR gamma transcriptional activity; Drosophila S2 Gal4-RORgamma UAS-luciferase reporter, 20 h; hit rate 5.4% among 310,000; Potency, µM (doses to about 53.6 µM), actives largely listed as inhibitors; AID 2551, 2010; Nuclear receptor ROR-gamma (Mus musculus), P51450; also: nearly all actives have a fitted effect of over 60% in size
Target sequence (P51450 whole entry, looked up, the tested form may be a part): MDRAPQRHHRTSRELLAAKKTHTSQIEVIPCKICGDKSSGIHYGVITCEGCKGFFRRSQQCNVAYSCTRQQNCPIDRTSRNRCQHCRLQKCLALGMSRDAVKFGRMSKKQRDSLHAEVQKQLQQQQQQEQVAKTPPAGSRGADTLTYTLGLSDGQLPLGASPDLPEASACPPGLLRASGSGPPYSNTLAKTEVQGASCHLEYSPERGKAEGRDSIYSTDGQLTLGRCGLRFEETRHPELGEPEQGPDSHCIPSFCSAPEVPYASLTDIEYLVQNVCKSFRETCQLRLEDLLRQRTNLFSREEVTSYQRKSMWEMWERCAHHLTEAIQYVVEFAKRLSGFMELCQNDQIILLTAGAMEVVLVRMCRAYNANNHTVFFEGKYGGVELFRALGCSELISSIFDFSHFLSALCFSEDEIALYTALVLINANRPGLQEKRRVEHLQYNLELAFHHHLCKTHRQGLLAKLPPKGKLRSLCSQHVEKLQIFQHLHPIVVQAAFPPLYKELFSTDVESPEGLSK
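Luminescence from a UAS-regulated Photinus luciferase reporter in stably transfected Drosophila Schneider cells is measured; decreased signal marks ROR gamma inhibition. Fusion expression is induced by 700 uM copper sulfate for 20 hr.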
Hits are given with their value; - = inactive; ? = inconclusive; . = not tested or not shown; [ ] = dose if it differs, or a comment. The list is not random: actives were taken first. Their share in the collection is about 11%. Unless noted, calls follow the shape of the dose curve; as a rule, active = well fitted curve in the direction sought with a large enough effect; inconclusive = small, poorly fitted or top-dose-only effect, or another doubt; inactive = no such curve, though single readings can be large; an effect the other way counts as inactive or inconclusive.

SMILES	SW480 rereplic	MCF10A rerep	Gal4-VP16 FLuc	IL1B secr inh	RORgamma inh
Cc1cc([N+](=O)[O-])ccc1-c1ccc(C2Nc3ccccc3C(=O)N2O)o1 (stereo unspecified)	?	10.3µM	0.708µM	-	?
CCn1c(NC(=O)C2CCCCC2)nc2ccccc21	?	-	0.89µM	-	0.35µM
Cc1ccc(NC(=S)NCc2ccc(Cl)cc2)c(OC(F)F)c1	-	-	5µM	-	6.3µM
Cc1cc(C(F)(F)F)nn1Cc1n[nH]c(=S)n1-c1ccc(Cl)cc1	-	-	?	-	?
CCOc1cc(/C=C/C(=O)c2ccc3c(c2)OCCO3)ccc1OCC(=O)N(C)C	?	?	-	-104	?
O=C(CS)Nc1ccc2ccccc2c1	?	-	-	-95	-
Cc1ccc(-n2cc(CNCC3CC(=O)N(C4CC4)C3)c(-c3cccc(C)c3)n2)cc1 (stereo unspecified)	?	-	?	-64	?
CC(Oc1ccc(Cl)cc1Cl)C(=O)NN=C1CCN(C)CC1 (stereo unspecified)	-	-	10µM	-	7.08µM
O=C(OCCOc1ccccc1)c1cc(S(=O)(=O)N2CCOCC2)c(Cl)cc1Cl	.	.	.	-	.
N=c1c2c(-c3ccccc3)c(-c3ccccc3)n(Cc3ccco3)c2ncn1CCCn1ccnc1	?	?	?	-	?
CC(=O)Nc1ccc(-c2csc(NCc3ccco3)n2)cc1	-	-	?	-	?
c1ccc(-c2nnnn2-c2ccccc2)cc1	?	-	-	-	-
CSc1ccc(Cc2ccc(Cl)cc2Cl)nn1	-	-[0.0737 µM]	-	-	-
CC(/C=C/C(=O)NO)=C\[C@@H](C)C(=O)c1ccc(N(C)C)cc1	.	.	-	.	-
Cc1cc(CSc2ccccc2)ccc1NC(=O)c1ccc(Cl)c([N+](=O)[O-])c1	-	18µM	-	?	-
Cc1cc(C)cc(NC(=O)CN2CCC(NC(=O)c3ccccc3F)CC2)c1	-	-	-	-	-
CCc1c(C(=O)NNC(=S)NCC2CCCO2)csc1C (stereo unspecified)	-	-	?	-	?
CC(C)(C)NC(=O)C1c2ccccc2OCC(=O)N1CCc1ccccc1 (stereo unspecified)	.	.	.	-	.
Cc1ccc(-n2cc(CNCCn3nc(C)cc3C)c(-c3ccc(F)cc3)n2)cc1	18µM	?	-	-91	-
NCCC[C@@H](CC(=O)N[C@@H]1CCCC[C@H]1C(=O)N[C@H](CC(=O)N[C@@H](CCC(=O)O)CC(=O)O)Cc1c[nH]c2ccccc12)NC(=O)C[C@H](CO)NC(=O)[C@@H]1CNCC[C@H]1N	.	.	-	.	-
Cc1ccc(Nc2nc(-c3ccccc3)c(CC(=O)O)s2)cc1	-	-	-	?	-
Cc1ccc(NC(=S)NC(=O)C2CC2)cc1Cl	?	-	5.01µM	-	3.16µM
CCCCC#Cc1nc(NC)c2ncn([C@@H]3O[C@@H](CO)[C@H](O)[C@H]3O)c2n1	.	.	-	.	-
CCNC(=S)Nc1cccc(F)c1C	-	-	-	-	12.6µM
Cc1ccc(-c2nnc(-c3ccccc3Br)o2)cc1	-	-	?	-	12.6µM
SMILES	SW480 rereplic	MCF10A rerep	Gal4-VP16 FLuc	IL1B secr inh	RORgamma inh
O=[N+]([O-])c1ccc(-c2cn3nc(-c4ccccc4)c(-c4ccccc4)nc3n2)cc1	?	3.7µM	-	.	-
Cn1cccc1/C=N/NC(=O)c1ccncc1	-	-	-	-	?
COc1ccccc1C(=O)NCC(=O)OCC(=O)N1CC(C)OC(C)C1 (stereo unspecified)	-	-	.	-	.
Cc1ccc(S(=O)(=O)N2CCCN(C)c3nc4ccccc4nc32)cc1	?	23.1µM	.	-	.
O=C(COc1ccc(Br)cc1Cl)NC(=S)N1CCc2ccccc21	-	?	0.708µM	-	0.794µM
CC(C)(C)OC(=O)N1CCC(c2c(C(=O)NCC3CCN(C4CCCC4)C3)cnn2-c2cccc(Cl)c2)CC1 (stereo unspecified)	?	?	-	-56	-
CC(NS(=O)(=O)c1ccc(F)cc1)C(=O)Nc1ccc2c(c1)OCCO2 (stereo unspecified)	20.6µM	-	-	-	-
Brc1ccc(-c2nnc(-c3ccccc3Br)o2)cc1	-	-	-	-	-
CCCCn1c(=N)c(S(=O)(=O)c2ccc(Br)cc2)cc2c(=O)n3cccc(C)c3nc21	?	-	-	-	-
Cc1[nH]c2ccccc2c1/C=C/c1nc2ccccc2c(=O)n1CCO	?	?	-	-84	?
CN(C)/C=C(\C#N)S(=O)(=O)c1ccccc1	-	-	-	-	-
COCCn1c(=O)[nH]c(=O)c2c1nc(-c1ccc(-c3ccc(Cl)cc3[N+](=O)[O-])o1)n2Cc1ccccc1	?	5.2µM	?	-	?
COc1cc(OC)c(C(=O)c2ccccc2[N+](=O)[O-])c(OC)c1	.	.	.	-	.
CC1CC1C(=O)Nc1nc(-c2ccccn2)cs1 (stereo unspecified)	-	-	?	-	11µM
CN(C)CCNc1ncnc2c1ncn2[C@H]1CN(Cc2ccc(Cl)cc2)C[C@@H](CO)O1	.	.	.	-	.
O=c1c2c3c(sc2n(CCN2CCOCC2)c(=O)n1Cc1ccco1)CCCCC3	?	-	-	?	-
FC(F)(F)c1ccccc1-c1cc(NCCN2CCOCC2)ncn1	.	.	-	.	-
C/C(=N\NC(N)=O)c1ccc(Cl)s1	-	-	-	-	-
Cc1cnc(NC(=O)C2CC(=O)N(c3ccc4c(c3)OCCO4)C2)s1 (stereo unspecified)	-	-	.	-57	.
COc1ccc(C(=O)NNC(=S)NC(=O)c2ccco2)cc1	-	-	-	-	-
CC(C)OC(=O)C1=C2SCC(=O)N2C(N)=C(C#N)C1	-	-	-	-	13µM
CC(C)CCC(CCN1CCCC1)c1ccc2c(c1)OCO2 (stereo unspecified)	-	-	-	-70	-
O=C(NC(=S)Nc1ccc(S(=O)(=O)N2CCCC2)cc1)C1CCC1	-	-	-	-	11µM
COc1ccc(CNC(=O)CN2CCN(c3ccccc3O)CC2)cc1OC	-	-	-	-	-
COC(=O)C/C=C/C(C)C(OCc1cccc(Br)c1)C(C)C(OC)C1CCCCC1 (stereo unspecified)	.	.	-[10 µM]	.	-[10 µM]
CSc1ccccc1NC(=O)CN(C)C(=O)COc1cccc2cccnc12	5.8µM	?	.	-	.
CC(=O)c1cccc(NC(=O)C(C)OC(=O)CN2C(=O)NC(C)(C)C2=O)c1 (stereo unspecified)	-	-	.	-	.
